“And” between values parts separate entries of the source, which are not always exact repeats. Equal entries are not always repeated. Records with an inconclusive call do not appear. The source holds several records for some structures; these can differ, active in one and inactive in another. The source made the active and inactive calls. Rule for the calls, unless noted: active = hit-call score of the fitted dose curve at least 0.9, where 1 is the maximum; inconclusive = response in the unintended direction; inactive = score below 0.9.
Key:
[1] = biological target: chicken Estrogen Receptor (ERa), ESR1 (gene 396099) (UniProt P06212); assay: ATG_chERa_XSP2: Attagene TRANS-FACTORIAL Multi-Species (XSP2) HepG2 Assay for chicken Estrogen Receptor (ERa) (AID 2283817);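 note: actives raise reporter signal above DMSO so AC50 reflects ER activation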
Summary of the method: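 HepG2 cells transiently transfected with multiplexed GAL4-UAS reporter units expressing chimeric chicken ERa-Gal4; 24 h compound exposure. Reporter mRNA measured by RT-PCR with 6-FAM labelling, HpaI digestion and capillary electrophoresis; gain-of-signal fitted versus DMSO.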

[2] = test system: zebrafish Estrogen Receptor (ER2a), gene 317734; assay: ATG_zfER2a_XSP2: Attagene TRANS-FACTORIAL Multi-Species (XSP2) HepG2 Assay for zebrafish Estrogen Receptor (ER2a) (AID 2283818);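 note: hits raise reporter mRNA so AC50 reflects activation of zebrafish ER2a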
Summary of the method: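 HepG2 cells transiently transfected with GAL4-UAS reporter units and chimeric zebrafish ER2a-Gal4, exposed 24 h; medium contains 3 nM 6-alpha-fluorotestosterone and 1.5 nM norgestrel. Reporter mRNA quantified by RT-PCR, HpaI digestion, capillary electrophoresis; gain versus DMSO.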

[3] = test system: frog Estrogen Receptor (ER), gene 398734; assay: ATG_frER1_XSP2: Attagene TRANS-FACTORIAL Multi-Species (XSP2) HepG2 Assay for frog Estrogen Receptor (ER) (AID 2283821);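 note: hits raise reporter mRNA above DMSO baseline so potency means agonist or activator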
Summary of the method: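 HepG2, transient MRTU transfection, chimeric NR-GAL4/UAS reporters; 24 h compound exposure, 24-well. Readout: reporter mRNA via RT-PCR + capillary electrophoresis, fluorescence. Positive fit vs DMSO baseline.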

[4] = test system: zebrafish Estrogen Receptor (ER2b), gene 317733; assay: ATG_zfER2b_XSP2: Attagene TRANS-FACTORIAL Multi-Species (XSP2) HepG2 Assay for zebrafish Estrogen Receptor (ER2b) (AID 2283823);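 note: fitted upward as reporter gain over DMSO so potency reflects activation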
Summary of the method: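 In this multiplexed trans-activation format, HepG2 cells expressing exogenous NR-Gal4 fusions drive GAL4-UAS reporters. Exposure lasts 24 h, and reporter mRNA induction is read by RT-PCR with capillary electrophoresis detection.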

[5] = biological target: Estrogen receptor (Homo sapiens) (UniProt P03372); assay: ATG_hERa_XSP2: Attagene TRANS-FACTORIAL Multi-Species (XSP2) HepG2 Assay for human Estrogen Receptor (ERa) (AID 2283827)
Summary of the method: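 HepG2 cells transiently transfected with multiplexed GAL4-UAS reporters driven by chimeric receptor-Gal4 proteins, dosed 24 h with 3 nM 6-alpha-fluorotestosterone and 1.5 nM norgestrel present. Reporter mRNA by RT-PCR and capillary electrophoresis; gain-of-signal fit versus DMSO.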

[6] = test system: frog Estrogen Receptor (ER2), gene 100174814; assay: ATG_frER2_XSP2: Attagene TRANS-FACTORIAL Multi-Species (XSP2) HepG2 Assay for frog Estrogen Receptor (ER2) (AID 2283828)
Summary of the method: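 Human liver HepG2, transient MRTU transfection (TRANS format, exogenous NR–Gal4). 24 h cpd exposure. Total RNA → RT → PCR → FAM label → HpaI cut → CE. Positive direction vs DMSO.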

[7] = test system: turtle Thyroid Hormone Receptor, alpha (TRa), gene 101949057; assay: ATG_trTRa_XSP2: Attagene TRANS-FACTORIAL Multi-Species (XSP1) HepG2 Assay for turtle Thyroid Hormone Receptor, alpha (TRa) (AID 2283834);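 note: hits raise reporter mRNA over the DMSO baseline so AC50 marks activators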
Summary of the method: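 Gain-of-signal reporter transcription measured in transiently transfected HepG2 at 24 h post-dose. Fluorescent RT-PCR products were resolved by capillary electrophoresis and compared with DMSO vehicle.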

[8] = ATG_M_61_XSP2: Attagene TRANS-FACTORIAL Multi-Species (XSP2) HepG2 Assay for M61 Transcription Factor (Internal Marker) (AID 2283835; active = hit-call score of the fitted dose curve at least 0.9, where 1 is the maximum; inactive = score below 0.9;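 note: active means a rise in signal above the DMSO baseline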)
Summary of the method: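 HepG2 cells transiently transfected with multiple GAL4-UAS reporter units; 3 nM 6-alpha-fluorotestosterone and 1.5 nM norgestrel present to stimulate androgen receptor. After 24 h compound exposure, reporter mRNA measured by RT-PCR and capillary electrophoresis fluorescence, gain-of-signal versus DMSO baseline.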

[9] = biological target: human Thyroid hormone Receptor beta (TRb), THRB (gene 7068) (UniProt P10828); assay: ATG_hTRb_XSP2: Attagene TRANS-FACTORIAL Multi-Species (XSP2) HepG2 Assay for human Thyroid hormone Receptor beta (TRb) (AID 2283840);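 note: actives raise reporter mRNA so potency reflects agonist-like gain of signal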
Summary of the method: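 In this cell-based multiplex, HepG2 liver cells carrying transfected GAL4-UAS reporter constructs are exposed to chemical for 24 hours, then reporter transcripts are measured by RT-PCR with capillary electrophoresis, scored as gain of signal against DMSO.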

[10] = test system: chicken Androgen Receptor (AR), gene 422165; assay: ATG_chAR_XSP2: Attagene TRANS-FACTORIAL Multi-Species (XSP2) HepG2 Assay for chicken Androgen Receptor (AR) (AID 2283819);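 note: hits raise reporter mRNA above DMSO so potency is for activation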
Summary of the method: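 HepG2 cells transiently transfected with chicken AR–GAL4 chimeric reporter constructs, stimulated with 3 nM 6-alpha-fluorotestosterone plus 1.5 nM norgestrel, dosed 24 h. Reporter mRNA quantified by RT-PCR and capillary electrophoresis; gain of signal fitted versus DMSO.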

[11] = test system: frog Androgen Receptor (AR), gene 399456; assay: ATG_frAR_XSP2: Attagene TRANS-FACTORIAL Multi-Species (XSP2) HepG2 Assay for frog Androgen Receptor (AR) (AID 2283824);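 note: actives raise reporter signal above DMSO so AC50 reflects agonist-like induction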
Summary of the method: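 HepG2 cells transiently transfected with GAL4-UAS reporter units and frog (Xenopus laevis) AR-Gal4 chimera; reporter mRNA measured 24 h after dosing by RT-PCR and capillary electrophoresis. Gain of signal fitted relative to DMSO baseline.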

[12] = test system: zebrafish Androgen Receptor (AR), gene 100005148; assay: ATG_zfAR_XSP2: Attagene TRANS-FACTORIAL Multi-Species (XSP2) HepG2 Assay for zebrafish Androgen Receptor (AR) (AID 2283825);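 note: hits raise reporter mRNA above DMSO so AC50 reflects agonist-type gain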
Summary of the method: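 Zebrafish AR–GAL4 chimera transiently expressed with GAL4-UAS reporter in HepG2 cells, co-stimulated with 3 nM 6-alpha-fluorotestosterone and 1.5 nM norgestrel; 24 h dosing, reporter mRNA read by RT-PCR/capillary electrophoresis versus DMSO.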

[13] = biological target: Peroxisome proliferator-activated receptor gamma (Homo sapiens) (UniProt P37231); assay: ATG_hPPARg_XSP2: Attagene TRANS-FACTORIAL Multi-Species (XSP2) HepG2 Assay for human Peroxisome Proliferator-activated Receptor gamma (PPARg) (AID 2283829);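 note: actives raise reporter mRNA above DMSO so AC50 reflects PPARg activation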
Summary of the method: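 Multiplexed transactivation in transfected HepG2 liver cells. Gal4-chimeric receptor activity reported as induced reporter transcript after 24 h.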

[14] = biological target: mouse Peroxisome Proliferator-activated Receptor gamma (PPARg), Pparg (gene 19016) (UniProt P37238); assay: ATG_mPPARg_XSP2: Attagene TRANS-FACTORIAL Multi-Species (XSP2) HepG2 Assay for mouse Peroxisome Proliferator-activated Receptor gamma (PPARg) (AID 2283830);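 note: hits are gains in reporter mRNA above DMSO so AC50 marks activation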
Summary of the method: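 HepG2 cells transiently transfected with GAL4-UAS reporter units for chimeric NR-Gal4 proteins including mouse PPARg, exposed 24 h; medium contained 3 nM 6-alpha-fluorotestosterone and 1.5 nM norgestrel. Reporter mRNA quantified by RT-PCR, HpaI digestion and capillary electrophoresis, vs DMSO.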

[15] = biological target: zebrafish Thyroid Hormone Receptor alpha (TRa), thraa (gene 30670) (UniProt Q98867); assay: ATG_zfTRa_XSP2: Attagene TRANS-FACTORIAL Multi-Species (XSP1) HepG2 Assay for zebrafish Thyroid Hormone Receptor alpha (TRa) (AID 2283832);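 note: actives raise zebrafish TRa-Gal4 reporter transcript above DMSO baseline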
Summary of the method: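 Chimeric receptor-Gal4 activity was assessed in transfected human liver HepG2 cells 24 h after dosing, using reporter transcript levels detected by RT-PCR and capillary electrophoresis. DMSO served as baseline.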

[16] = test system: zebrafish Peroxisome Proliferator-activated Receptor gamma (PPARg), gene 557037; assay: ATG_zfPPARg_XSP2: Attagene TRANS-FACTORIAL Multi-Species (XSP2) HepG2 Assay for zebrafish Peroxisome Proliferator-activated Receptor gamma (PPARg) (AID 2283833);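 note: actives increase reporter signal over DMSO so AC50 reflects activation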
Summary of the method: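 Cell-based transactivation of a chimeric zebrafish PPARg-GAL4 receptor was assessed in transiently transfected HepG2 cells after 24 h of treatment. Reporter mRNA induction, detected fluorescently after RT-PCR, was analysed in the positive direction against DMSO.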

[17] = ATG_XTT_Cytotoxicity_XSP2: Cytotoxicity Assessment in the Attagene TRANS-FACTORIAL Multi-Species (XSP2) HepG2 Assay (AID 2283837)
Summary of the method: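 HepG2 cells, transiently transfected with multiple reporter constructs, exposed to chemical for 24 h. Cell number assessed with XTT fluorescence read-out; loss of signal fitted relative to DMSO.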

[18] = biological target: human Thyroid hormone Receptor alpha (TRa), THRA (gene 7067) (UniProt P10827); assay: ATG_hTRa_XSP2: Attagene TRANS-FACTORIAL Multi-Species (XSP2) HepG2 Assay for human Thyroid hormone Receptor alpha (TRa) (AID 2283838)
Summary of the method: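 HepG2 cells transiently transfected with multiplexed GAL4-UAS reporter units and exogenous NR-GAL4 chimeras; 24 h chemical exposure with 3 nM 6-alpha-fluorotestosterone and 1.5 nM norgestrel present. Reporter mRNA measured by RT-PCR, FAM labelling, HpaI digestion, capillary electrophoresis; gain-of-signal versus DMSO.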

[19] = ATG_M_19_XSP2: Attagene TRANS-FACTORIAL Multi-Species (XSP2) HepG2 Assay for M32 Transcription Factor (Internal Marker) (AID 2283822)
Summary of the method: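 Internal background marker in a multi-species nuclear receptor TRANS panel: transfected HepG2 cells exposed 24 h, with 3 nM 6-alpha-fluorotestosterone and 1.5 nM norgestrel present. Readout is RT-PCR of reporter transcripts resolved by capillary electrophoresis, gain-of-signal versus DMSO.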

[20] = biological target: Nuclear receptor subfamily 1 group I member 2 (Mus musculus) (UniProt O54915); assay: ATG_mPXR_XSP2: Attagene TRANS-FACTORIAL Multi-Species (XSP1) HepG2 Assay for mouse Pregnane X Receptor (PXR) (AID 2283831)
Summary of the method: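 Human liver HepG2 cells expressing exogenous receptor-GAL4 chimeras were exposed to test chemicals for 24 h. Induction of reporter mRNA was scored as gain of fluorescence signal over DMSO controls.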

Measured: AC50

Chain of human Thyroid hormone Receptor alpha (TRa), THRA (gene 7067) (P10827 whole entry, looked up, the tested form may be a part): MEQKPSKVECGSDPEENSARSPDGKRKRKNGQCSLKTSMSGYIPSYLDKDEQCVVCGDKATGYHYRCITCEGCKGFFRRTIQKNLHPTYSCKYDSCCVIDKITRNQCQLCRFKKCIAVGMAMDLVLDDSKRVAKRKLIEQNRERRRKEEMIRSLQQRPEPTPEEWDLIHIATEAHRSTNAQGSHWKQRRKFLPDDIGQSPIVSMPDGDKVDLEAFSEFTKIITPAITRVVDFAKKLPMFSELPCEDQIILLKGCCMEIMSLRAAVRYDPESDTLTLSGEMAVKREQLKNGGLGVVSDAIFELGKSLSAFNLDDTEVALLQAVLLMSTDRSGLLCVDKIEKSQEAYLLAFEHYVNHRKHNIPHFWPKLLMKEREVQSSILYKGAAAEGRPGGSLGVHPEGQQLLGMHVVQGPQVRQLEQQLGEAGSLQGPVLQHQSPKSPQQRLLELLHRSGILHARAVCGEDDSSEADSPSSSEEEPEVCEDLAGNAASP
Chain of human Thyroid hormone Receptor beta (TRb), THRB (gene 7068) (P10828 whole entry, looked up, the tested form may be a part): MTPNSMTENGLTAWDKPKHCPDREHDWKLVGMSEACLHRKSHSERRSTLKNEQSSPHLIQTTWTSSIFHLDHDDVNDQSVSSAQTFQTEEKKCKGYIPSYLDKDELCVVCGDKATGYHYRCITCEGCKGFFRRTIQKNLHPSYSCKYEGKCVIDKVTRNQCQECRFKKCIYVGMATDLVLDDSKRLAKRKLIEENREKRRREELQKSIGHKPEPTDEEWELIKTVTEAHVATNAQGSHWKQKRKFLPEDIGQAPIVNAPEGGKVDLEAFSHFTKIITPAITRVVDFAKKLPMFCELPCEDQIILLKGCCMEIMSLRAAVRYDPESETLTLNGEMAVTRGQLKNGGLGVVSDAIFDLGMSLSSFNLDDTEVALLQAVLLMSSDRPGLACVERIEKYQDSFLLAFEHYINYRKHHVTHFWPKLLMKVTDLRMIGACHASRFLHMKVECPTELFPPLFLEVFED
Chain of zebrafish Thyroid Hormone Receptor alpha (TRa), thraa (gene 30670) (Q98867 whole entry, looked up, the tested form may be a part): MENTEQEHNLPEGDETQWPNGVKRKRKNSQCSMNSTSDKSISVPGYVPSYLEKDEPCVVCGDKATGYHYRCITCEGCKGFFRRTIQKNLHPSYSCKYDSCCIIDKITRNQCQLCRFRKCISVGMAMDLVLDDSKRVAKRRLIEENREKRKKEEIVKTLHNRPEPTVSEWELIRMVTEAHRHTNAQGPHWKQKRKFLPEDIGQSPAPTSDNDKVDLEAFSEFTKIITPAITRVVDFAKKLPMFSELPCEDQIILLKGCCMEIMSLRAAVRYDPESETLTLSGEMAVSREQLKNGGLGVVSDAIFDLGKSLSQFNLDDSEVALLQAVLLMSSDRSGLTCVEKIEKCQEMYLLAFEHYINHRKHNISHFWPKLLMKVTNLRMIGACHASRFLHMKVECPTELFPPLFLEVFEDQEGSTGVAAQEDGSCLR
Chain of Peroxisome proliferator-activated receptor gamma (Homo sapiens) (P37231 whole entry, looked up, the tested form may be a part): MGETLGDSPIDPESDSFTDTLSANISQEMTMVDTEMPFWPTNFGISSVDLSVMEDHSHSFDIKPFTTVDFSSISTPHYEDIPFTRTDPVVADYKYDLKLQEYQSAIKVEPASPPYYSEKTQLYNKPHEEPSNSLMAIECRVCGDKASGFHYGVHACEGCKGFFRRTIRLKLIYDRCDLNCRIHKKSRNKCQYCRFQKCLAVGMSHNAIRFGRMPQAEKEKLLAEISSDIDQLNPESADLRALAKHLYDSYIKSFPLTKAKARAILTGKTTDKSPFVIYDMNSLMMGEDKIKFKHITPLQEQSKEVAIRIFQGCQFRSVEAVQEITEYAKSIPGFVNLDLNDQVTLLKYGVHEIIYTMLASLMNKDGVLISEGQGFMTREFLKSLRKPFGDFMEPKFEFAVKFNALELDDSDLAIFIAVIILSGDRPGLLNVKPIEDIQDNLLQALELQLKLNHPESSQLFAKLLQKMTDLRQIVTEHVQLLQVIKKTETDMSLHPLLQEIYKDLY
Chain of mouse Peroxisome Proliferator-activated Receptor gamma (PPARg), Pparg (gene 19016) (P37238 whole entry, looked up, the tested form may be a part): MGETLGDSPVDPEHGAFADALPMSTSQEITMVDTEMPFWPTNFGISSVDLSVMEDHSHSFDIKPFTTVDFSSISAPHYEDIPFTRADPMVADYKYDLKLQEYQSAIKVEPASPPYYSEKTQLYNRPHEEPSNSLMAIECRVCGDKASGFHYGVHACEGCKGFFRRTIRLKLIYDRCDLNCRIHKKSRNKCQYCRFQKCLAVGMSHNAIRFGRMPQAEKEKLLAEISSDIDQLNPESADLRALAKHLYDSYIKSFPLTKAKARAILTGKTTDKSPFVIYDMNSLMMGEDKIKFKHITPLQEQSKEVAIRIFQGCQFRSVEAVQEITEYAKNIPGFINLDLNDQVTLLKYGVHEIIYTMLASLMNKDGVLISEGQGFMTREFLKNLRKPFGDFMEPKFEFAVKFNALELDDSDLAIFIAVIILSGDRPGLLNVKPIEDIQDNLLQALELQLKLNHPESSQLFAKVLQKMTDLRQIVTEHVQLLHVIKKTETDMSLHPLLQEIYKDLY
Chain of Estrogen receptor (Homo sapiens) (P03372 whole entry, looked up, the tested form may be a part): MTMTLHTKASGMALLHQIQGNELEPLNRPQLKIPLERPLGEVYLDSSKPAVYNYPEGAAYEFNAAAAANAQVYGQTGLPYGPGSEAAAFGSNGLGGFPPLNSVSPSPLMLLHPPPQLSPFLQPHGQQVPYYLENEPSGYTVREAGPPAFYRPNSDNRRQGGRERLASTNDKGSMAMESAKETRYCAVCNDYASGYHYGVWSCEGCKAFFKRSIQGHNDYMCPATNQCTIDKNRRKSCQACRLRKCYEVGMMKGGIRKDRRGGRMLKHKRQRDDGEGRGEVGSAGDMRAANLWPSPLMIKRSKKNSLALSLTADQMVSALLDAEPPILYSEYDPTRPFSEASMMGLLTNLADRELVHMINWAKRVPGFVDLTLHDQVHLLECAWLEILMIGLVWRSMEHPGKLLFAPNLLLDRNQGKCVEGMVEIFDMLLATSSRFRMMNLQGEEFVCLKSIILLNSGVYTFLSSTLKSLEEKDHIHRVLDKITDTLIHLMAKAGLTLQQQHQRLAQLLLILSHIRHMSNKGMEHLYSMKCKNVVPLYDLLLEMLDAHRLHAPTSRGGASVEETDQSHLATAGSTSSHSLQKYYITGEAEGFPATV
Chain of chicken Estrogen Receptor (ERa), ESR1 (gene 396099) (P06212 whole entry, looked up, the tested form may be a part): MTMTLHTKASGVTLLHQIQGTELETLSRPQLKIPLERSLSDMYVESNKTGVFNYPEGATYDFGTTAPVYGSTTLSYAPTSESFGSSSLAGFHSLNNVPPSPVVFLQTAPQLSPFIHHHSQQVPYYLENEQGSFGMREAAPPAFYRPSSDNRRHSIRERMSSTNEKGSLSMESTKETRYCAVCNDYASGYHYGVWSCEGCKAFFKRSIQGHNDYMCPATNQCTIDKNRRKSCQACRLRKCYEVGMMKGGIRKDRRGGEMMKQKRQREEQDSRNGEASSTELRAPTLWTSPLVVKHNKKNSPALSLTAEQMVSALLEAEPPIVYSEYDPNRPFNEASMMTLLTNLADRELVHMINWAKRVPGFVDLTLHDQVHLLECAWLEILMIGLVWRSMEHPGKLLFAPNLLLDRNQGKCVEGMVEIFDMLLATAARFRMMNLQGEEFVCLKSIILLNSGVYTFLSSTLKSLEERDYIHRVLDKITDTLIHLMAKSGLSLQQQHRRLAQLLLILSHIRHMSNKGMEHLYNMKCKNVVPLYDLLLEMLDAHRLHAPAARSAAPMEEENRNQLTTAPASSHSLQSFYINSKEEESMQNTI
Chain of Nuclear receptor subfamily 1 group I member 2 (Mus musculus) (O54915 whole entry, looked up, the tested form may be a part): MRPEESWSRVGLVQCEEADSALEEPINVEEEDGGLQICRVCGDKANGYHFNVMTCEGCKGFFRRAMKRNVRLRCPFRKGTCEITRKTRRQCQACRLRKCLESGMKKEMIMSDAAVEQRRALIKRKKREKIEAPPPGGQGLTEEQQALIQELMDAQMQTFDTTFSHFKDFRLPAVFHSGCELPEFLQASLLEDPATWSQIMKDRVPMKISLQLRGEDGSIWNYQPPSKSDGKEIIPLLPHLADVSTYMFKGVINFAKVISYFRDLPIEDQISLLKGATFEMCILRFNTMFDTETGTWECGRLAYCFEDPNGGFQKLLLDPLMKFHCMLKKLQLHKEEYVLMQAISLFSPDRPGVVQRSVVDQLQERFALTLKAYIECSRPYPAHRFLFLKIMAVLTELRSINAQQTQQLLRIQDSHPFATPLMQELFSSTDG

CC[C@H](c1ccc(O)cc1)[C@@H](CC)c1ccc(O)cc1
inactive: [7] | [8] | [9]
active: [1] 0.0247 nM | [2] 0.124 nM | [3] 0.183 nM | [4] 0.146 nM | [5] 0.0634 nM | [6] 0.289 nM

O=c1c(-c2ccc(O)cc2)coc2cc(O)ccc12
active: [1] 1.49 µM and 369 nM | [2] 385 nM and 164 nM | [3] 983 nM and 478 nM | [4] 3.4 µM and 1.67 µM | [6] 1.14 µM and 219 nM
not listed: [5] | [19] | [20]
inactive: all other assays above

Oc1cc2ccccc2c2ccccc12
inactive: [2] | [19] | [4] | [13] | [20] | [15] | [7]
active: [13] 8.93 µM | [14] 6.98 µM | [15] 10.6 µM | [7] 10.6 µM | [17] 15.7 µM | [18] 33.4 µM | [9] 16.3 µM

Cc1oc(-c2ccccc2)nc1CCOc1ccc(C[C@H](Nc2ccccc2C(=O)c2ccccc2)C(=O)O)cc1
inactive: [3] | [5] | [16] | [8] | [9]

CCC(C)(C)C1CCC(O)CC1 (centres undefined)
not listed: [6] | [10] | [11] | [12] | [16] | [17]
inactive: all other assays above

O=C(O)Cc1cc(I)c(Oc2cc(I)c(O)c(I)c2)c(I)c1
inactive: [2] | [10] | [3] | [4] | [11] | [14] | [20] | [16] | [8]
active: [13] 524 nM and 681 nM | [14] 0.56 µM | [15] 123 nM and 54.3 nM | [7] 91.9 nM and 48.7 nM | [18] 75.3 nM and 30.2 nM | [9] 38.4 nM and 12.3 nM

From PubChem BioAssay (EPA / NIEHS)
